Calls of active or inactive are those of the source. Rule for the calls: active = hit-call score of the fitted dose curve at least 0.9, where 1 is the maximum; inactive = score below 0.9.
Experiments:
[1] = read-out: TIMP metallopeptidase inhibitor 2 (TIMP2), TIMP2 (gene 7077); assay: BSK_KF3CT_TIMP2: BioMAP Diversity Plus: KF3CT Assay for TIMP metallopeptidase inhibitor 2 (TIMP2) Biomarker Activity (AID 2283071); settings: primary human keratinocytes with fibroblasts; actives raise or lower the signal
Procedure, shortened: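 Keratinocyte–fibroblast co-culture, 24 h exposure; TIMP-2 ELISA, DMSO-normalised bidirectional fit. Parallel SRB (0.1%, TCA-fixed, 560 nm) total-protein staining gauges cytotoxicity.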

[2] = read-out: Transforming growth factor beta 1 (TGFb1), TGFB1 (gene 7040); assay: BSK_KF3CT_TGFb1: BioMAP Diversity Plus: KF3CT Assay for Transforming growth factor beta 1 (TGFb1) Biomarker Activity (AID 2283072); settings: primary human keratinocytes with fibroblasts; actives raise or lower the signal
Procedure, shortened: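 Signal changes in either direction, relative to DMSO, define activity here. TGF-b1 is read by ELISA from a human keratinocyte-fibroblast co-culture 24 h post-dose.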

[3] = read-out: C-C motif chemokine 2 (Homo sapiens) (UniProt P13500); assay: BSK_KF3CT_MCP1: BioMAP Diversity Plus: KF3CT Assay for Monocyte Chemoattractant Protein 1 (MCP1/CCL2) Biomarker Activity (AID 2283073); settings: primary human keratinocytes with fibroblasts; actives raise or lower the signal
Procedure, shortened: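 Human keratinocyte plus foreskin fibroblast primary co-culture exposed to chemical for 24 h. MCP-1 levels measured by ELISA. Bidirectional curve fitting relative to DMSO negative control as baseline.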

[4] = read-out: Matrix Metallopeptidase 9 (MMP9), MMP9 (gene 4318); assay: BSK_KF3CT_MMP9: BioMAP Diversity Plus: KF3CT Assay for Matrix Metallopeptidase 9 (MMP9) Biomarker Activity (AID 2283074); settings: primary human keratinocytes with fibroblasts; actives raise or lower the signal
Procedure, shortened: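 Human keratinocyte and foreskin fibroblast co-culture exposed to chemicals for 24 h; MMP9 biomarker measured by ELISA, bidirectional fitting relative to DMSO; cytotoxicity tracked by SRB total protein staining in parallel cultures.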

[5] = read-out: urokinase plasminogen activator (uPA), PLAU (gene 5328); assay: BSK_KF3CT_uPA: BioMAP Diversity Plus: KF3CT Assay for urokinase plasminogen activator (uPA) Biomarker Activity (AID 2283075); settings: primary human keratinocytes with fibroblasts; actives raise or lower the signal
Procedure, shortened: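 Primary human keratinocyte/foreskin fibroblast co-culture exposed to chemical; uPA measured by ELISA at 24 h. Bidirectional fit versus DMSO, with parallel SRB total-protein staining for cytotoxicity.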

CD40, CD40 (gene 958) [6] = assay: BSK_LPS_CD40: BioMAP Diversity Plus: LPS Assay for CD40 Biomarker Activity (AID 2283076); settings: primary human HUVEC with PBMC; actives raise or lower the signal
Procedure, shortened: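 Primary human umbilical vein endothelial cells co-cultured with peripheral blood mononuclear cells, LPS-stimulated, were dosed with chemical and read 24 h later. CD40 levels were measured by ELISA and fitted bidirectionally against DMSO as negative control and baseline.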

[7] = read-out: E-selectin (Homo sapiens) (UniProt P16581); assay: BSK_LPS_Eselectin: BioMAP Diversity Plus: LPS Assay for Eselectin Biomarker Activity (AID 2283077); settings: primary human HUVEC with PBMC; actives raise or lower the signal
Procedure, shortened: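 Human umbilical vein endothelial cells co-cultured with peripheral blood mononuclear cells under LPS stimulation; E-selectin measured by ELISA 24 h after chemical dosing. Activity fitted bidirectionally against DMSO as negative control and baseline.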

[8] = read-out: Interleukin-8 (IL8), CXCL8 (gene 3576); assay: BSK_LPS_IL8: BioMAP Diversity Plus: LPS Assay for Interleukin-8 (IL8) Biomarker Activity (AID 2283078); settings: primary human HUVEC with PBMC; actives raise or lower the signal
Procedure, shortened: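 Human umbilical vein endothelial cells co-cultured with PBMC were stimulated with LPS; IL-8 levels were measured by ELISA 24 h after chemical dosing. Activity was fitted bidirectionally against DMSO as negative control and baseline.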

[9] = BSK_LPS_SRB: Viability Assessment in the BioMAP Diversity Plus: LPS Assay (AID 2283079); settings: primary human HUVEC with PBMC;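 note: total protein by sulforhodamine B absorbance as a cytotoxicity measure; measured one day after compound addition; fitted in both directions against DMSO so loss or gain of signal counts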
Procedure, shortened: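 Human umbilical vein endothelial cells co-cultured with PBMC (LPS system) were dosed for 24 h. Total protein was stained with 0.1% sulforhodamine B after 10% TCA fixation, read at 560 nm, and fitted bidirectionally against DMSO baseline.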

[10] = read-out: Interleukin-1 alpha (IL1a), IL1A (gene 3552); assay: BSK_LPS_IL1a: BioMAP Diversity Plus: LPS Assay for Interleukin-1 alpha (IL1a) Biomarker Activity (AID 2283080); settings: primary human HUVEC with PBMC; actives raise or lower the signal
Procedure, shortened: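 Human umbilical vein endothelial cells co-cultured with peripheral blood mononuclear cells were LPS-stimulated and exposed to test chemicals for 24 h. IL-1 alpha was quantified by ELISA, with bidirectional curve fitting against DMSO as the negative control and baseline.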

[11] = read-out: Monocyte Chemoattractant Protein-1 (MCP1), CCL2 (gene 6347); assay: BSK_LPS_MCP1: BioMAP Diversity Plus: LPS Assay for Monocyte Chemoattractant Protein-1 (MCP1) Biomarker Activity (AID 2283081); settings: primary human HUVEC with PBMC; actives raise or lower the signal
Procedure, shortened: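 HUVEC plus PBMC co-culture (human primary cells, LPS system) exposed to test chemical for 24 h; MCP-1 measured by ELISA. Bidirectional curve fitting against DMSO baseline; parallel SRB total-protein staining flags overt cytotoxicity.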

[12] = BSK_LPS_PGE2: BioMAP Diversity Plus: LPS Assay for Prostaglandin E2 (PGE2) Biomarker Activity (AID 2283082); settings: primary human HUVEC with PBMC; actives raise or lower the signal;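 for AC50: secreted prostaglandin E2 measured by ELISA in LPS-stimulated co-culture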
Procedure, shortened: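 Endpoint derived from bidirectional curve fitting versus DMSO of ELISA-measured PGE2 in LPS-stimulated human primary vascular co-culture (HUVEC with PBMC) harvested at 24 h.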

[13] = read-out: Macrophage colony-stimulating factor (MCSF), CSF1 (gene 1435); assay: BSK_LPS_MCSF: BioMAP Diversity Plus: LPS Assay for Macrophage colony-stimulating factor (MCSF) Biomarker Activity (AID 2283083); settings: primary human HUVEC with PBMC; actives raise or lower the signal
Procedure, shortened: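 Human umbilical vein endothelial cells co-cultured with peripheral blood mononuclear cells were exposed to compound for 24 h. M-CSF levels were measured by ELISA, and bidirectional curve fitting used DMSO as the negative control and baseline.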

[14] = read-out: Tumor necrosis factor (Homo sapiens) (UniProt P01375); assay: BSK_LPS_TNFa: BioMAP Diversity Plus: LPS Assay for Tumour Necrosis Factor alpha (TNFa) Biomarker Activity (AID 2283085); settings: primary human HUVEC with PBMC; actives raise or lower the signal
Procedure, shortened: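 Primary human vascular co-culture of HUVEC and PBMC; TNFa ELISA 24 h after treatment, analysed as increase or decrease relative to DMSO control.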

[15] = read-out: Vascular cell adhesion molecule 1 (VCAM1), VCAM1 (gene 7412); assay: BSK_LPS_VCAM1: BioMAP Diversity Plus: LPS Assay for Vascular cell adhesion molecule 1 (VCAM1) Biomarker Activity (AID 2283086); settings: primary human HUVEC with PBMC; actives raise or lower the signal
Procedure, shortened: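 Primary human vascular co-culture (umbilical vein endothelium plus PBMC) stimulated with LPS received chemical; 24 h later VCAM-1 was read by ELISA. Overt cytotoxicity was assessed by sulforhodamine B staining of parallel cultures at the same time point.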

CD38, CD38 (gene 952) = assay: BSK_SAg_CD38: BioMAP Diversity Plus: SAg Assay for CD38 Biomarker Activity (AID 2283087); settings: primary human HUVEC with PBMC; actives raise or lower the signal
Procedure, shortened: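 Fluorescence ELISA of cell-surface CD38 served as the read-out, with either increase or decrease fitted against DMSO controls. Cells were a human umbilical vein endothelium plus PBMC co-culture under SEB/TSST-1 stimulation, measured 24 h after dosing.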

CD40, CD40 (gene 958) [16] = assay: BSK_SAg_CD40: BioMAP Diversity Plus: SAg Assay for CD40 Biomarker Activity (AID 2283088); settings: primary human HUVEC with PBMC; actives raise or lower the signal
Procedure, shortened: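 Human umbilical vein endothelial cells co-cultured with PBMC; CD40 levels measured by ELISA with fluorescence read-out 24 h after chemical dosing. Gain or loss of signal fitted bidirectionally against DMSO baseline.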

CD69, CD69 (gene 969) = assay: BSK_SAg_CD69: BioMAP Diversity Plus: SAg Assay for CD69 Biomarker Activity (AID 2283089); settings: primary human HUVEC with PBMC; actives raise or lower the signal;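 for AC50: cell surface CD69 protein quantified by ELISA with fluorescence detection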
Procedure, shortened: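 HUVEC co-cultured with PBMC were dosed with chemical, and CD69 was measured by ELISA with fluorescence read-out 24 h later. Bidirectional curve fitting used DMSO as negative control and activity baseline.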

[17] = read-out: Tissue Factor, F3 (gene 2152); assay: BSK_LPS_TissueFactor: BioMAP Diversity Plus: LPS Assay for Tissue Factor Biomarker Activity (AID 2283084); settings: primary human HUVEC with PBMC; actives raise or lower the signal
Procedure, shortened: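 Human umbilical vein endothelial cells co-cultured with peripheral blood mononuclear cells were dosed and stimulated with LPS. Cell-surface CD142 was quantified by ELISA at 24 h. Activity was fitted bidirectionally against DMSO baseline.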

[18] = read-out: Monocyte Chemoattractant Protein-1 (MCP1), CCL2 (gene 6347); assay: BSK_SAg_MCP1: BioMAP Diversity Plus: SAg Assay for Monocyte Chemoattractant Protein-1 (MCP1) Biomarker Activity (AID 2283090); settings: primary human HUVEC with PBMC; actives raise or lower the signal
Procedure, shortened: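 MCP-1 levels in the endothelial–PBMC SAg co-culture were quantified by ELISA at 24 h post-dosing; both increases and decreases versus DMSO scored. Cytotoxicity monitored by SRB total protein in parallel cultures.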

Measured: AC50

Chain of Tumor necrosis factor (Homo sapiens) (P01375 whole entry, looked up): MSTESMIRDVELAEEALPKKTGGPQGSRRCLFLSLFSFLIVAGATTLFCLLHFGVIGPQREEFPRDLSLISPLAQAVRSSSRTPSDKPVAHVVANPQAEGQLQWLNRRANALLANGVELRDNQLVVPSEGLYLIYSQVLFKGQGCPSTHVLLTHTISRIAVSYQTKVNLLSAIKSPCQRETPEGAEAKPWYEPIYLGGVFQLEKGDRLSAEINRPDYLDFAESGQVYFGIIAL
Chain of E-selectin (Homo sapiens) (P16581 whole entry, looked up): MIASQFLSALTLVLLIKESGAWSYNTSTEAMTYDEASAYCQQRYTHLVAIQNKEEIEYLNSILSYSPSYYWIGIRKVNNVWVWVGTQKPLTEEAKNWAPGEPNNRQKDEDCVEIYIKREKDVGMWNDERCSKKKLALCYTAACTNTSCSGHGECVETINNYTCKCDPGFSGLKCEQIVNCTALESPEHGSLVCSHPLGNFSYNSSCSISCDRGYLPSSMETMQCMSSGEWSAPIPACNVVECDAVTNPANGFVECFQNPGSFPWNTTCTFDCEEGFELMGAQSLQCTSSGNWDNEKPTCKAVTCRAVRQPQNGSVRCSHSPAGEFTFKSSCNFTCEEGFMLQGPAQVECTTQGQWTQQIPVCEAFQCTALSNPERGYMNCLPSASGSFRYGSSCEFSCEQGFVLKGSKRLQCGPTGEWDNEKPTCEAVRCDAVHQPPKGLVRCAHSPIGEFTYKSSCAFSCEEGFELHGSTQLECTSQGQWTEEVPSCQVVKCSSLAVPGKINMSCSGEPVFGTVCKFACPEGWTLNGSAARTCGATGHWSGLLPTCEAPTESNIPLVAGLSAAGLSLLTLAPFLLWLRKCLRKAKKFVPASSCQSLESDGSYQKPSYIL

O=C(O)Cn1c(=O)n(Cc2ccc(Br)cc2F)c(=O)c2ccc(Cl)cc21
active: [12] 10.5 µM | [14] 1.07 µM
not listed: [17] | [18]
inactive: all other assays above

O=C1c2ccccc2C(=O)N1CCc1noc(-c2ccc(CN3CCCCCC3)s2)n1
not listed: [5] | [17] | [18]
inactive: all other assays above

CCCCCCCCOc1ccc(C(=O)c2ccccc2)c(O)c1
active: CD40, CD40 (gene 958) [6] 25.3 µM | [17] 12.6 µM | CD38, CD38 (gene 952) 15.7 µM | CD40, CD40 (gene 958) [16] 30.3 µM
not listed: [4] | [10] | [18]
inactive: all other assays above

OC12N=C(c3ccccc3)SC1Cc1cc(Cl)ccc12 (stereo not given)
active: CD40, CD40 (gene 958) [6] 16.8 µM | [10] 25.3 µM | [15] 10.3 µM | CD40, CD40 (gene 958) [16] 20 µM
not listed: [4] | [5] | [18]
inactive: all other assays above

CCCCCc1ccc(N)cc1
active: [1] 20.8 µM | [12] 12 µM | [15] 20 µM
not listed: [4] | [10] | [17] | [18]
inactive: all other assays above

c1ccc(C[n+]2cccc3ccccc32)cc1
not listed: [4] | [5] | CD40, CD40 (gene 958) [6] | [10]
inactive: all other assays above

CCO[Si](CCCNC(N)=O)(OCC)OCC
not listed: [4] | [5] | [10] | [18]
inactive: all other assays above

CC(O)CC(C)(C)O (stereo not given)
not listed: [4] | [5] | [10] | [17]
inactive: all other assays above

O=C(O)c1ccccc1C(=O)OCc1ccccc1
not listed: [4] | [5] | [10] | [17]
inactive: all other assays above

CCN(Cc1cccc(S(=O)(=O)O)c1)c1ccc(C(=C2C=CC(=[N+](CC)Cc3cccc(S(=O)(=O)O)c3)C=C2)c2ccccc2S(=O)(=O)[O-])cc1
not listed: [4] | [5] | [18]
inactive: all other assays above

Cc1oc2c(NC(=O)c3c(Cl)cccc3Cl)cccc2c1C(C)(C)O
active: [1] 5.2 µM | [7] 6.04 µM | [9] 26.5 µM | [12] 21.1 µM | [17] 4.5 µM | CD38, CD38 (gene 952) 21.3 µM | CD40, CD40 (gene 958) [16] 20.9 µM | CD69, CD69 (gene 969) 19.2 µM | [18] 7.57 µM
not listed: [4] | [5]
inactive: all other assays above

CC1=CC(=O)/C(=C(/C)O)C(=O)O1
active: [3] 0.396 µM
not listed: [4] | [10] | [17] | [18]
inactive: all other assays above

Reference: PubChem BioAssay (EPA / NIEHS)
